USP1-UAF1 inh: blocks the human USP1/UAF1 deubiquitinase complex | O94782 | recombinant USP1/UAF1, Ub-Rhodamine cleavage fluorescence | Potency, µM (top dose mostly 57.1 µM), for inactives: at the highest dose activity change, negative = inhibition, most hits filed as inhibitors | 0.23% of 390,000 active | AID 743255; further: on the % scale 0 is the no-effect control and ±100 the full control effect; nearly all actives have a fitted effect of over 60% in size
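USP1/UAF1 complex (1 nM) preincubated 15 min at room temperature with compound, then Ub-Rho substrate (150 nM final) added. Kinetic fluorescence at 480/540 nm over 6 reads at 60 s intervals; 50 mM HEPES pH 7.8, 0.5 mM EDTA, 0.1 mg/ml BSA, 1 mM TCEP, 0.01% Tween-20.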
EPAC2 ag: EPAC2 (human) agonism. Q8WZA2. EPAC2 activation, biochemical qHTS; response scale: 100% = 6.5 mM cAMP response. Potency, µM (highest dose often 154 µM), for inactives: at the highest dose activation, hits mostly activators. 0.079% of 360,000 active. AID 720711; further: nearly all actives have a fitted effect of over 50% in size
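Compounds were titrated in qHTS against a Rap1B-BODIPY-GDP (250 nM) complex with EPAC2 (100 nM) and GDP (50 uM). BODIPY-GDP release tracked at 480/540 nm over 30 min at room temperature, normalized to 6.5 mM cAMP.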
EPAC1 ag: agonists of human EPAC1 | 0.073% of 360,000 active | Potency, µM (series often up to 154 µM), for inactives: at the highest dose activation, actives largely listed as activators | AID 720707 | O95398 | EPAC1 agonist qHTS, biochemical assay; response scale: 100% = response to 6.5 mM cAMP; further: nearly all actives have a fitted effect of over 60% in size
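Read-out is the fluorescence drop as BODIPY-GDP leaves Rap1B (480 nm excitation, 540 nm emission), recorded every 5 minutes over 30 minutes. Reactions held 100 nM EPAC1, 250 nM Rap1B–BODIPY-GDP and 50 uM GDP, with 6.5 mM cAMP setting full activation.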
EPAC1 antagonist: antagonists of human EPAC1. O95398. EPAC1 GEF assay, Rap1b-BODIPY-GDP exchange fluorescence. Potency, µM (titrated, usually from 115 µM), without a hit: at the top dose activity change, negative = inhibition, usual class: inhibitors. 0.14% of 360,000 active;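 further: plate controls were vehicle for no effect and positive control for full effect; nearly all actives have a fitted effect of over 50% in size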
EPAC2 antag: EPAC2 (human) antagonism; Q8WZA2; EPAC2 GEF exchange of Rap1B-BODIPY-GDP, fluorescence; Potency, µM (titrated, usually from 114 µM), without a hit: at the highest dose activity, negative = inhibition, actives largely listed as inhibitors; 0.18% of 360,000 active; AID 720708; further: on the % scale 0 is the no-effect control and ±100 the full control effect; nearly all actives have a fitted effect of over 45% in size
* hit, by the source's call; ? = inconclusive; nt = no result given. Compounds with a hit are over-represented: about 0.49% of the library has one in this group of screens. The call rests on the fitted dose curve; in most records, active means well fitted curve in the direction sought with a large enough effect; inconclusive means small, poorly fitted or top-dose-only effect, or another doubt; inactive means no such curve, though single readings can be large; an effect the other way counts as inactive or inconclusive. Potency means the concentration at half of the fitted maximal effect.

SMILES | USP1-UAF1 inh | EPAC2 ag | EPAC1 ag | EPAC1 antagonist | EPAC2 antag
Cc1ccc(S(=O)(=O)Nc2ccc(O)c(Sc3ncn[nH]3)c2)cc1 | ? | 8% | 15% | 18% | -10%
CCCCCc1c(-c2ccccc2F)ncn1CCc1ccccc1OC | nt | 0% | -9% | -21% | ?
COc1cc(/C=C(\C#N)c2nc3ccc(C)cc3[nH]2)cc([N+](=O)[O-])c1O | ? | 6% | -3% | 28µM* | ?
CCOC(=O)N1CCc2c(sc(NCc3ccc(N(C)C)cc3)c2C(=O)Nc2ccc(OC)cc2)C1 | 28µM* | nt | nt | nt | nt
Cc1nc2ccn(Cc3ccco3)c(=O)c2cc1C(=O)N1CCN(c2ccccc2F)CC1 | -13% | nt | nt | nt | nt
CC1CCCCN1c1cc(C#N)c(C#N)cc1[N+](=O)[O-] (stereo not drawn) | 7% | 3% | 4% | -4% | -2%
CC[C@H](C)/C=C/C1=CC2=C(Cl)C(=O)[C@@]3(C)OC(=O)C(C(=O)[C@H](C)[C@@H](C)O)=C3C2=CO1 | ? | -14% | -21% | 50µM* | ?
CCc1ccc(NC(=O)C2CCN(C(=O)N3CC(CC)Oc4ccccc43)CC2)cc1 (stereo not drawn) | -13% | nt | nt | nt | nt
CC(=O)NC(c1ccc(Cl)cc1)c1ccc2cccnc2c1O (stereo not drawn) | 8% | 9% | -2% | -12% | 20µM*
COc1cc(/C=C/c2sc3ccccc3[n+]2CCCS(=O)(=O)[O-])ccc1O | 25µM* | 0% | 0% | ? | ?
O=C(O)c1cccc(-c2ccc(/C=N/Nc3ccc([N+](=O)[O-])cc3)o2)c1 | ? | -8% | -6% | ? | -14%
CCNC(=S)N/N=C/c1sc(N2CCCCC2)nc1-c1cccs1 | ? | 1% | -52% | 89µM* | ?
Cc1cccc(C)c1OCc1nc2c3cnn(-c4cccc(F)c4)c3ncn2n1 | -9% | nt | nt | nt | nt
Oc1ccc(/C=N/Nc2ncnc3nc[nH]c23)cc1 | -27% | 0% | 0% | -11% | 18µM*
COc1ccc(C2C(C(=O)c3cccs3)=C(O)C(=O)N2c2nncs2)cc1 (stereo not drawn) | 2µM* | -21% | -7% | -10% | 18%
COc1ccc(C2=C(N)c3ccccc3C2=O)cc1 | -18% | -5% | -2% | -6% | -2%
O=C(Nc1ccccc1Cc1ccccc1)c1ccccc1NS(=O)(=O)c1ccc(Cl)s1 | -16% | 13% | 11% | -31% | 32µM*
COC(=O)c1cc(Br)c(=O)n(CCc2ccc(F)cc2)c1 | -10% | 0% | 17% | 3% | 28µM*
COc1ccc(/C=C2/SC(=S)N(CCC(=O)O)C2=O)cc1 | -8% | 11% | 1% | -10% | -2%
CC(=O)c1ccc(Oc2ncnc3c2oc2ccccc23)cc1 | 6% | nt | nt | nt | nt
O=C(O)c1cc(O)c2c(c1)[C@@H]([C@H]1c3cc(C(=O)O)cc(O)c3C(=O)c3c(O[C@@H]4O[C@H](CO)[C@@H](O)[C@H](O)[C@H]4O)cccc31)c1cccc(OC3O[C@H](CO)[C@@H](O)[C@H](O)[C@H]3O)c1C2=O (stereo partly drawn) | 5.6µM* | 8% | 5% | ? | ?
CN1CCCc2cc(C=O)ccc21 | -14% | -6% | 0% | -28% | 3%
COc1cc(C)nc(N2CCCC(C(=O)Nc3cc(Cl)ccc3OC)C2)n1 (stereo not drawn) | 4% | -20% | 12% | 2% | 25µM*
COc1ccc(Br)cc1CNC(=O)CCc1cn(Cc2ccc(C)cc2)c2ccccc12 | -12% | nt | nt | nt | nt
COc1cc2nc(N3CCN(c4cc(C)ccc4C)CC3)nc(N)c2cc1OC | -22% | 26% | 13% | -21% | -6%
SMILES | USP1-UAF1 inh | EPAC2 ag | EPAC1 ag | EPAC1 antagonist | EPAC2 antag
COc1cccc(-c2nc(CS(=O)CC(=O)N3CCN(c4cccc(C(F)(F)F)c4)CC3)c(C)o2)c1 (stereo not drawn) | 5% | nt | nt | nt | nt
COc1ccc(C(=O)c2sc3nc4c(c(C(F)(F)F)c3c2N)CN(C(C)=O)CC4)cc1OC | 40µM* | nt | nt | nt | nt
CCOc1cc(/C=N/NC(=O)c2ccc3c(c2)OCCO3)cc(Br)c1O | -21% | 9% | -5% | 71µM* | 12%
CCc1ccc([C@@H]2CC=C(C(=O)O)[C@H](c3ccc(C(C)(C)C)cc3)N2S(=O)(=O)c2ccc(C)cc2)cc1 | ? | -15% | -33% | 45µM* | 56µM*
CCc1ccc2c(c1)NC(=O)C2(C)Cc1ccc(Cl)s1 (stereo not drawn) | nt | 13% | -5% | -15% | ?
Cc1cc(NC(=O)n2ncc3c(C)cccc32)ccc1Br | -24% | nt | nt | nt | nt
O=C(NCC(c1ccco1)S(=O)(=O)c1ccc(Cl)cc1)c1ccccc1F (stereo not drawn) | -26% | nt | nt | nt | nt
CCCN(CCC)Cc1cc(=O)oc2cc(OC)c(Cl)cc12 | nt | 0% | -12% | -3% | ?
O=C(CSc1nnc(SCc2ccc(Cl)cc2)s1)N/N=C/c1ccc(C(=O)O)cc1 | -18% | -4% | 2% | 8% | 45µM*
COC(=O)CN1C(=O)CSc2ccc(S(=O)(=O)Nc3ccccc3)cc21 | -4% | nt | nt | nt | nt
COc1ccc(C)cc1S(=O)(=O)N1CCN(c2cccc(Cl)c2)CC1 | -11% | nt | nt | nt | nt
O=C(Nc1cccs1)Nc1ccccc1Cl | 3% | 6% | -4% | -21% | 22µM*
O=C1c2ccccc2-c2onc3ccc(N4CCCC4)c1c23 | 14µM* | -124% | -152% | 146% | 125%
CC(=O)NC(c1ccccc1)c1cc(Cl)c2cccnc2c1O (stereo not drawn) | -9% | 7% | -2% | 1% | 40µM*
Cc1cccc(CNC(=O)CN2C(=O)C3CCCCN3c3ccc(C(=O)N4CCCC4)cc32)c1 (stereo not drawn) | -29% | nt | nt | nt | nt
CSCCC(NS(=O)(=O)c1ccc(C)cc1)C(=O)NC1CCCCC1 (stereo not drawn) | -19% | 3% | -5% | 5% | 14%
CC1=CC2=NC(=O)/C(=C/c3coc4ccc(Cl)cc4c3=O)C(=N)N2O1 | 28µM* | ? | ? | 16% | 46%
Cc1cc(=O)n(CC(=O)Nc2ccc([N+](=O)[O-])cc2)c(-n2nc(C)cc2C)n1 | -15% | nt | nt | nt | nt
CC(C)(C)c1c(Cl)c(O)c(-c2ccccc2)c(=O)n1-c1ccccc1 | -7% | 0% | -4% | 79µM* | -6%
CC1=C/C(=C(\c2cc(C)c(O)c(Br)c2)c2ccccc2S(=O)(=O)O)C=C(Br)C1=O | ? | -14% | -15% | ? | 40µM*
COc1cc(/C=C(\C#N)c2nc3ccccc3s2)cc([N+](=O)[O-])c1O | -22% | 13% | -7% | 79µM* | ?
Cc1cc(NCc2ccccc2Cl)n2cnnc2n1 | -6% | nt | nt | nt | nt
CC(C)Cn1c(=O)c2sccc2n2c(CCCC(=O)NCC(C)c3ccccc3)nnc12 (stereo not drawn) | 7% | nt | nt | nt | nt
